From PubChem BioAssay
Compounds with a hit are over-represented: about 5% of the library has one in this group of screens.
CHT block: human CHT choline transport inhibition; 310,000 compounds, 0.86% hits; AID 488975; Q9GZV3; B-score at 10 µM; CHT-expressing cells, membrane potential dye, choline response; stronger effect = lower value;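 active = B-score over 3 SD under the library average, and starting fluorescence ratio not unusually high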;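 also: choline stimulus applied at its EC90 after an EC20 pre-addition; B-score computed on integrated fluorescence ratio after choline addition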
Target sequence (Q9GZV3 whole entry, looked up): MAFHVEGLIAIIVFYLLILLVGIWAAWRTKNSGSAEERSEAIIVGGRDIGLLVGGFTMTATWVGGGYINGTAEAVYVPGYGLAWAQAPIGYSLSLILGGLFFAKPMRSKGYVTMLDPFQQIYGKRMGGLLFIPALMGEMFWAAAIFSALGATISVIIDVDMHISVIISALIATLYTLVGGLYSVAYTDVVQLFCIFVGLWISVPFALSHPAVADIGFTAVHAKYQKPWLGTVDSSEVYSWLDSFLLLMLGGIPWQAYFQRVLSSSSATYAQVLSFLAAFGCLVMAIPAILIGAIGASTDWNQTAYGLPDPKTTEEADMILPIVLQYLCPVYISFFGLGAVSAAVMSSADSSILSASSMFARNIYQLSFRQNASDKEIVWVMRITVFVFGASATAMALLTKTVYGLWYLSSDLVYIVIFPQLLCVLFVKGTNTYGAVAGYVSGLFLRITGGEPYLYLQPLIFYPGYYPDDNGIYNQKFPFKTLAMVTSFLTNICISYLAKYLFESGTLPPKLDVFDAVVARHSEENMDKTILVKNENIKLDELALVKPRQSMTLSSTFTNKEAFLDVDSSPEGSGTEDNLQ
CHT allo act: human CHT allosteric activation; Q9GZV3; CHT-expressing cells, membrane potential dye, choline EC20; stronger effect = higher value; LV-AA mutant CHT in HEK293 cells; B-score at 10 µM; 310,000 compounds, 0.49% hits;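 active = initial fluorescence not abnormally high and integrated response B-score, plate-corrected, over 3 SD above library mean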
PREPL inh: inhibits the human prolyl oligopeptidase-like enzyme; Q4J6C6; recombinant PREPL, fluorescence polarization activity-based probe; AID 2751; inhibition, % at 5.96 µM; 320,000 compounds, 0.68% hits; in the data active = inhibition above about 43%;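 also: 0% = enzyme with DMSO and 100% = wells lacking enzyme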
ALR H2O2 inh: inhibitors of human sulfhydryl oxidase ALR; P55789; purified ALR, DTT oxidation, H2O2 HRP-luminol luminescence; inhibition, % (test concentration not listed); 290,000 compounds, 3.8% hits; AID 485317;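 active = mean replicate inhibition above about 79%, with every replicate also reaching it, limit read from the data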
AI-2 QS modul: modulators of Vibrio harveyi AI-2 quorum sensing system | Vibrio harveyi JMH597 AI-2 luminescence/OD600 ratio, 9 h; stronger effect = lower value; strain lacks LuxN and CqsS sensors; 0 = neutral-control median | activity change, % at 7.5 µM | 300,000 compounds, 0.4% hits | AID 2094; in the data active = activity change below about -75%, passing the limit was not always enough;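 also: luminescence divided by OD600 gain over 9 h not by final OD600 alone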
* = called active by the depositor; i = inactive; ? = inconclusive; · = no result shown; ! = not confirmed by another sample.

SMILES	CHT block	CHT allo act	PREPL inh	ALR H2O2 inh	AI-2 QS modul
CC(CS(=O)(=O)c1ccc2c(c1)NC(=O)CS2)C(=O)NCc1ccccc1Cl (stereo not given)	i	i	12.1	-8.8	19.6
O=C(/C=C/c1ccc(OC(F)F)cc1)OCC(=O)N1CCC(c2ccccc2)=N1	·	·	27.6	·	·
CCCCn1c(N)c(N(C)C(=O)c2ccc(-n3cccn3)cc2)c(=O)[nH]c1=O	·	·	4.9	-0.9	·
COCCN1CC(C(=O)NCCc2nc(C)c(C)s2)CCC1=O (stereo not given)	i	i	8.2	-8.4	17.6
Nn1c(Nc2ccccc2)nc2sc3c(c2c1=O)CCCC3	i	i	5.7	81.5*	25.1
Cc1oc(-c2ccccc2Cl)nc1CS(=O)CC(=O)N1CCN(c2ccccc2)CC1 (stereo not given)	i	i	-26.7	99.4*	-1.1
N#Cc1ccccc1CSc1nc2ccc(NC(=O)c3ccccc3C(=O)O)cc2s1	i	i	-3.1	99.1*	17.6
O=C(Nc1ccccc1C(=O)O)c1cccc(N2C(=O)c3ccccc3C2=O)c1	i	i	-4.0	10.2	37.5
CCCC(=O)N1CCN(c2nc(CC(C)C)c3c(c2C#N)CCC3)CC1	i	7*	11.0	-23.0	22.4
COc1ccc(CNC(=O)CSCc2cnn(-c3ccccc3)c2-n2cccc2)cc1	i	i	-19.3	-23.9	22.6
COc1ccccc1/C(C)=N/NC(=S)NCc1ccccc1	i	i	-3.2	0.9	17.3
CCOc1ccc(NC(=O)CCC(=O)NNC(=O)c2cccc([N+](=O)[O-])c2)cc1	·	·	9.6	-0.8	·
N#Cc1ccccc1CSc1ncccc1C(=O)O	i	i	12.1	-9.0	33.0
CS(=O)(=O)c1ccc(C(=O)OC2CCOC2=O)cc1[N+](=O)[O-] (stereo not given)	i	i	7.0	94.3*	18.8
Cc1cc(Cl)ccc1OCC(=O)OCC(=O)NC1CCS(=O)(=O)C1 (stereo not given)	·	·	5.7	·	·
COc1c2c(cc3oc(CO[C@@H]4O[C@H](CO)[C@@H](O)[C@H](O)[C@H]4O)cc(=O)c13)O[C@H](C(C)(C)O)C2	·	·	14.7	0.4	·
O=C(CC(=O)c1ccccc1O)c1cccc(F)c1	i	i	-20.0	-1.3	14.2
COc1ccc(N2CCN(CC(O)COc3ccc4c(c3)CCC4)CC2)cc1 (stereo not given)	i	i	21.9	96.6*	-35.9
COc1cc(/C=C2\SC(=S)N(CC(=O)O)C2=O)ccc1OS(=O)(=O)c1ccc(C)cc1	i	i	10.6	89.4*	·
O=C(O)/C=C/C(=O)Nc1ccc(O)cc1	i	i	22.5	98.1*	16.8
CC1CC(C)(C)NC(=S)N1CC(=O)N1CCN(Cc2ccc3c(c2)OCO3)CC1 (stereo not given)	i	i	20.1	0.1	·
CC(=O)Nc1ccc(SCC(=O)NC(=O)c2ccc(S(=O)(=O)N(C)C)cc2)cc1	·	·	-5.0	98.6*	·
O=C1CC[C@@H](OCc2ccccc2)CCN1CC[C@H](Sc1ccccc1)c1ccccc1	i	i	-1.1	1.5	21.4
NC(=S)Nc1cccc2cc3ccccc3cc12	i	i	32.4	17.1	-80.1*
Cc1cc(-c2nnc(SCC(=O)Nc3nccs3)o2)no1	i	i	3.6	88.5*	10.1
SMILES	CHT block	CHT allo act	PREPL inh	ALR H2O2 inh	AI-2 QS modul
Oc1ccc(C2C[C@H]3CC[C@@H]2C3)cc1O (stereo not given in full)	i	i	4.7	99.0*	16.7
COc1ccc(N2CCN(CC(O)COCCOc3ccc(Br)cc3)CC2)cc1 (stereo not given)	i	i	10.0	96.6*	4.4
O=C(Nc1ccc(Cl)cc1)Nc1csc([N+](=O)[O-])c1	i	i	21.9	-0.5	-82.8*
CCN1CCN(C(=O)CN(CC)S(=O)(=O)c2ccc(F)cc2)CC1	i	i	0.2	-2.2	13.9
Cc1cc(/C=C2\C(=N)N3N=CSC3=NC2=O)c(C)n1Cc1ccccc1	i	i	19.6	88.4*	30.2
O=C(NNC(=S)NC(=O)c1ccccc1)c1cccc([N+](=O)[O-])c1	i	i	-1.3	98.0*	17.9
COc1ccc(C2CC(c3ccccc3)=NN2c2ccccc2)c(C(=O)O)c1OC (stereo not given)	i	i	-6.2	98.6*	-5.6
CCc1ccc(/C=C/C(=O)c2c(C)cc(C)[nH]c2=O)cc1	i	i	9.6	13.9	33.4
Cc1ccc(N/N=C/c2cccnc2)cc1	i	i	16.7	100.7*	31.7
COc1ccc(-n2c(SCC(=O)NCc3ccco3)nc3sc4c(c3c2=O)CCN(C)C4)cc1	i	i	14.5	97.6*	22.5
CCCCCn1c(=S)[nH]c2cc(C(=O)N3CCCC3)ccc2c1=O	i	i	2.0	3.7	20.2
O=c1c(-c2ccc(O)cc2)coc2cc(OC3OC(CO)C(O)C(O)C3O)cc(O)c12 (stereo not given)	i	i	-1.5	58.4	8.5
COc1ccc(C2CC(c3ccccc3)=NN2c2ccc(Cl)c(C(=O)O)c2)cc1 (stereo not given)	i	i	20.2	98.4*	-3.1
COc1ccc(OC)c(/C=N/c2oc(-c3ccco3)c(-c3ccco3)c2C#N)c1	i	i	6.5	98.1*	38.4
COc1cc(OC)cc(C(=O)NNc2nc3cc4c(cc3s2)OCO4)c1	i	i	0.6	?	-18.2
CCN(CC)CCn1c2c(c(SCC(=O)Nc3nc4ccccc4s3)nc1=O)CCC2	i	i	20.5	97.7*	10.8
CCOc1ccc(NS(=O)(=O)c2c(C)nc3sccn3c2=O)cc1	i	i	4.3	0.0	53.8
CCn1c2ccccc2c2cc(NC(=O)CN3CCCC3)ccc21	i	i	10.2	-8.3	47.6
CCOc1ccc(-c2nc(CS(=O)(=O)CC(=O)NCc3ccc(F)cc3)c(C)o2)cc1	i	i	-13.2	24.7	20.3
CCCNC(=O)CS(=O)Cc1nc(-c2cccc(OC)c2)oc1C (stereo not given)	i	i	5.7	98.7*	5.6
CCCc1nn2c(N)c(/C=C3\C=Nc4ccccc43)c(=O)nc2s1	i	i	16.7	92.0*!	23.3
O=C(CSc1ccc2c(c1)OCCO2)Nc1ccc(Cl)cn1	i	i	-34.3	88.6*	8.3
CC(C)(C)NC(=O)CSc1ccc(S(=O)(=O)N2CCOCC2)cn1	·	·	4.5	·	·
CC1=CC(c2ccc(Cl)cc2)n2nc(NS(=O)(=O)c3ccc(C)cc3)nc2N1 (stereo not given)	i	i	-3.8	96.4*	5.0
C=CCC(CC(O)COCCC)C(=O)NNC(=S)Nc1ccccc1 (stereo not given)	i	i	8.6	98.3*	-28.9
